The nature of assay [1]: compound effects on lung adenocarcinoma cell viability – A549, calcein-AM fluorescence, 48 h, basal, profiling panel (AID 1162). Further: test concentration not given here. The following applies: higher = more signal.
Assay [2] in a line: compound effects on differentiated 3T3-L1 adipocyte viability – cell-based, 3T3-L1 adipocytes, calcein-AM fluorescence, 48 h, basal, profiling panel (AID 1163). Further: test concentration not given here. The conditions noted are these: 3T3-L1 adipocytes viability, higher = more signal.
Assay [3] is described as follows: compound effects on hepatocellular carcinoma cell viability – HepG2, calcein-AM fluorescence, 48 h, basal, profiling panel (AID 1164). Further: test concentration not given here. The conditions noted are these: higher = more signal.
Assay [4] is described as follows: compound effects on multiple myeloma cell viability – MM1S, calcein-AM fluorescence, 48 h, basal, profiling panel (AID 1165).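 Further: viability of MM1S multiple myeloma cells under basal unstimulated conditions; test concentration not given here.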 The following applies: higher = more signal.
Assay [5] is described as follows: calcein-AM signal in unstimulated myeloma cells – cell-based, calcein-AM fluorescence, 48 h, PK04 Diversity Set, profiling panel (AID 1166).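 Further: cells grown under basal conditions without added stimulus; test concentration not given here.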 The following applies: RPMI8226 myeloma viability, higher = more signal.
Assay [6] is described as follows: JC-1 mitochondrial signal, unstimulated HepG2 cells – cell-based, JC-1 fluorescence, 24 h, 100 nL compound, profiling panel (AID 1167). Further: test concentration not given here. The conditions noted are these: HepG2 mitochondrial potential, higher = more signal.
A short description of assay [7]: JC-1 mitochondrial signal, unstimulated adipocytes – cell-based, JC-1 fluorescence, 3T3-L1 adipocytes, 24 h, 100 nL compound, profiling panel (AID 1168). Further: test concentration not given here. The following applies: JC-1 mitochondrial fluorescence, higher = more signal, called active from +8 up or from −8 down.
Assay [8] is described as follows: JC-1 mitochondrial signal, unstimulated myeloma cells – cell-based, JC-1 fluorescence, RPMI8226, 24 h, 100 nL compound, profiling panel (AID 1169). Further: test concentration not given here. The conditions noted are these: JC-1 mitochondrial potential fluorescence, higher = more signal.
Assay [9] can be described thus: JC-1 mitochondrial signal, unstimulated MM1S myeloma – cell-based, JC-1 fluorescence, 24 h, 100 nL compound, profiling panel (AID 1170). Further: test concentration not given here. The conditions noted are these: MM1S mitochondrial potential, higher = more signal.
Assay [10] in a line: resazurin metabolic signal in A549 cells – cell-based, resazurin fluorescence, 24 h, PK04 Diversity Set, profiling panel (AID 1171). Further: test concentration not given here. The conditions noted are these: A549 viability, higher = more signal, called active from +8 up or from −8 down.
A short description of assay [11]: resazurin metabolic signal in HepG2 cells – cell-based, resazurin fluorescence, 24 h, PK04 Diversity Set, profiling panel (AID 1172). Further: test concentration not given here. The following applies: HepG2 viability, higher = more signal.
The nature of assay [12]: budding yeast growth changes without added modifier – OD600, strain BY4716, 24 h, basal condition, primary screen (AID 1173). The following applies: S. cerevisiae BY4716 growth, OD600, 24 h; higher = more signal, called active from +8 up or from −8 down.
Assay [13] in a line: viability profiling in MM1S myeloma cells – cell-based, resazurin fluorescence, basal, 24 h, PK04 Diversity Set, profiling panel (AID 1174). Further: test concentration not given here. The following applies: higher = more signal, called active from +8 up or from −8 down. (In general: Alamar Blue is a resazurin reagent that responds to reducing activity.)
Assay [14] addresses Dihydroorotate dehydrogenase (quinone), mitochondrial (Plasmodium falciparum (isolate 3D7)) (UniProt Q08210). As to the kind of experiment: inhibition of P. falciparum DHODH – biochemical, C-terminal His tag, absorbance 600 nm, primary screen (AID 1175).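 Further: recombinant parasite enzyme with a five histidine tag at its C terminus; test concentration not given here.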 The following applies: PfDHODH enzyme, DCIP absorbance 600 nm; higher = more signal, called active from +8 up or from −8 down.

Assay [15] can be described thus: inhibition of PAO1 biofilm formation – strain PAO1, LB-PBS medium, absorbance 600 nm, primary screen (AID 1176). Further: test concentration not given here. The following applies: P. aeruginosa PAO1 growth/biofilm, A600, 12 h; higher = more signal.
Assay [16] in a line: growth modulation of vineyard yeast isolate – strain RM11-1a, OD600, basal, 24 h, primary screen (AID 1177).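 Further: cultures grown under basal conditions with no added stressor; test concentration not given here.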 The conditions noted are these: S. cerevisiae RM11-1a growth, OD600, 24 h; higher = more signal, called active from +8 up or from −8 down.
Assay [17] can be described thus: growth of efflux-deficient E. coli DRC39 – strain DRC39, OD650, 24 h, E. coli filamentation inducers, primary screen (AID 1178).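 Further: growth measured as culture turbidity by optical density at 650 nm; test concentration not given here.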 The following applies: E. coli DRC39 acrAB, higher = more signal, called active from +8 up or from −8 down.
Assay [18] in a line: growth of efflux-deficient E. coli DRC39 – strain DRC39, OD650, 48 h, E. coli filamentation inducers, primary screen (AID 1179).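 Further: screen aims at cell division blockers that make cells filament.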 The following applies: E. coli DRC39 delta-acrAB growth, higher = more signal, called active from +8 up or from −8 down.
A short description of assay [19]: viability profiling in RPMI8226 myeloma cells – cell-based, resazurin fluorescence, basal, 24 h, PK04 Diversity Set, profiling panel (AID 1180).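 Further: RPMI8826 multiple myeloma cell line at 5000 cells per well; test concentration not given here.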 The following applies: higher = more signal.
Assay [20] has as its target E3 ubiquitin-protein ligase XIAP (Homo sapiens) (UniProt P98170). In words: small molecules binding XIAP protein – biophysical, small-molecule microarray, fluorescence 635 nm, primary screen (AID 1181).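 Further: score merges 667 nm emission and signal to noise over triplicate slides.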 The conditions noted are these: higher = more signal.

Active and inactive are the calls of the source. Unless noted, how the calls were made is not given here.

E3 ubiquitin-protein ligase XIAP (Homo sapiens), sequence (P98170 whole entry, looked up): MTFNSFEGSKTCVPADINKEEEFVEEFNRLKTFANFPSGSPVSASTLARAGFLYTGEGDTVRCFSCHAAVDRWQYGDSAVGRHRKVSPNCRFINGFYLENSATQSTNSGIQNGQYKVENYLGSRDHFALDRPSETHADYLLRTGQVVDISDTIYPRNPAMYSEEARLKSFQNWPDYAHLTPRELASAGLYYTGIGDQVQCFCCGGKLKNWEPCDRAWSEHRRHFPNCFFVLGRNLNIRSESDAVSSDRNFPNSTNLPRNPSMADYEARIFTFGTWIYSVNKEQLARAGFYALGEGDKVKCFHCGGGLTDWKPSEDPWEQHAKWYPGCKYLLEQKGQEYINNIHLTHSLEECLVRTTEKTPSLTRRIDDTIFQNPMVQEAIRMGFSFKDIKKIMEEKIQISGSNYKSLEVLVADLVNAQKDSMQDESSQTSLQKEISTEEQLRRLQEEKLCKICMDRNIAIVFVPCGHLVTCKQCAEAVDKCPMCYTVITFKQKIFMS
Dihydroorotate dehydrogenase (quinone), mitochondrial (Plasmodium falciparum (isolate 3D7)), sequence (Q08210 whole entry, looked up): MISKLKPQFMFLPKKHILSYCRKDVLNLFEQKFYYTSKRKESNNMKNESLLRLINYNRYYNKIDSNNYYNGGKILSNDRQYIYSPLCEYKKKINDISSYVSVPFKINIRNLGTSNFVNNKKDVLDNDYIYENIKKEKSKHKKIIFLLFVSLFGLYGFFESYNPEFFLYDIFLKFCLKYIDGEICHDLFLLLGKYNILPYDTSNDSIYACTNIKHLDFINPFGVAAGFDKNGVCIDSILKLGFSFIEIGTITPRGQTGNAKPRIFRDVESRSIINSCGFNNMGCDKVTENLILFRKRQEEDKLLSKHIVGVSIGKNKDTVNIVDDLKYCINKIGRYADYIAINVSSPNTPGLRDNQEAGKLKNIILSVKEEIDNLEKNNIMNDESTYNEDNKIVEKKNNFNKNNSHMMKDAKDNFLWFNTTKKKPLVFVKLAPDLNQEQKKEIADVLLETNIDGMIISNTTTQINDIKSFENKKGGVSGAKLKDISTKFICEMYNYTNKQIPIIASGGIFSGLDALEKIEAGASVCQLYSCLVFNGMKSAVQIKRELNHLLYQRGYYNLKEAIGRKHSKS

As to `C=C(COC)C(=O)CC[C@H](OC(C)=O)c1ccccc1OCCO`, the z-score in assay [1] is 0.0878; in assay [2], 2.22; in [3] it was -0.699; in [4], -3.39; in [5], -1.97; in [6], 1.61. For the same molecule, the z-score in assay [7] was 0.862 (inactive); in [8], -0.699; in assay [9] it was -1.18; in [10], -0.164 (inactive); in assay [11], -0.812; in [12], -0.86 (inactive). In addition, the z-score in assay [13] was -2.03 (inactive); in assay [15], -0.435 (inactive); in assay [16], -0.0727 (inactive); in [17], 0.732 (inactive); in [18] it was 0.373 (inactive); in assay [19], -2.37. Further, the figures for the composite z-score in assay [14] and in [20] were -1.56 (inactive) and 0.0153, respectively.
For the molecule `COCCOC(=O)N1C(=O)[C@@]2(c3cc(C#CCNC(N)=O)ccc31)[C@H](C(=O)N1CCN(c3ncccn3)CC1)[C@H]1C(=O)O[C@H](c3ccccc3)[C@H](c3ccccc3)N1[C@@H]2c1ccc(O)cc1`, the z-score in assay [1] is 0.722; in [2], -0.118; in [3], 0.568; in [4], 0.445; in [5], 1.17; in assay [6], 0.866. The z-score was -0.709 (inactive) in [7]; -0.0604 in assay [8]; -0.564 in assay [9]; -0.824 (inactive) in assay [10]; -0.203 in assay [11]; -0.171 (inactive) in [12]. The z-score is 0.0034 (inactive) in assay [13]; 1.13 (inactive) in assay [15]; -0.34 (inactive) in assay [16]; 0.589 (inactive) in assay [17]; 1.15 (inactive) in assay [18]; 0.436 in assay [19]. The results for the composite z-score in [14] and in assay [20] were 0.386 (inactive) and -0.0129, respectively.
As for `COC(=O)C(CC#Cc1ccc2c(c1)[C@]1(C(=O)N2)[C@H](c2ccccc2OCCO)N2[C@H](c3ccccc3)[C@H](c3ccccc3)OC(=O)[C@H]2[C@@H]1C(=O)N1CCN(c2ncccn2)CC1)C(=O)OC`, the z-score was -0.071 in [1]; -1.46 in [2]; 0.496 in [3]; -3.23 in [4]; -4.35 in assay [5]; -0.735 in assay [6]. For the same molecule, the z-score was 0.181 (inactive) in assay [7]; -1.11 in assay [8]; -1.92 in assay [9]; 0.103 (inactive) in assay [10]; -0.0452 in assay [11]; 2.09 (inactive) in assay [12]. The z-score is -0.935 (inactive) in [13]; 2.29 (inactive) in assay [15]; 3.65 (inactive) in [16]; 0.236 (inactive) in [17]; -0.11 (inactive) in assay [18]; -4.73 in assay [19]. Also, the composite z-score in [14] was -16.6 (active); in [20] it was 0.306.
For `CCCCCCc1nc(Cc2cc(OC)c(OC)c(OC)c2)c(C)c2c1[Si](C(C)C)(C(C)C)OC2`, the z-score in [1] is 0.106; in assay [2] it was 0.986; in assay [3] it was -0.348; in assay [4], 0.286; in assay [5] it was -3.41; in [6], 4.95. Further, the z-score in assay [7] was 0.835 (inactive); in assay [8] it was -0.651; in [9], 0.0845; in assay [10] it was 0.504 (inactive); in assay [11], -0.422; in assay [12], -0.944 (inactive). The z-score was 0.328 (inactive) in [13]; 0.055 (inactive) in [15]; -0.599 (inactive) in [16]; 1.4 (inactive) in assay [17]; 0.707 (inactive) in assay [18]; 0.556 in assay [19]. Besides, the figures for the composite z-score in [14] and in [20] were -3.29 (inactive) and 0.146, respectively.
With `C[C@]12C(=O)N(CCO)[C@@H]3C(=O)N(c4ccc(Cl)cc4)CC=CC31O[C@@H]1/C=C\CCCOC(=O)C12` (stereo not given in full), the z-score in assay [1] was 0.614; in [2], 1.38; in assay [3], 0.488; in assay [4] it was 0.971; in assay [5] it was -0.966; in assay [6], -0.646. In addition, the z-score in assay [7] is -0.766 (inactive); in assay [8] it was -0.129; in assay [9] it was 1.61; in assay [10], -1.3 (inactive); in assay [11], -0.561; in assay [12] it was 0.13 (inactive). The z-score was -0.562 (inactive) in assay [13]; -0.481 (inactive) in assay [15]; 0.556 (inactive) in [16]; -1.18 (inactive) in assay [17]; -1.25 (inactive) in assay [18]; -0.184 in assay [19]. The composite z-score is -0.141 (inactive) in assay [14] and -0.0746 in [20].
For the molecule `COc1ccc(C(O)C2C=CC3C(=O)N(C)C(=O)C3N2Nc2ccccc2)cc1` (stereo not given), the z-score in assay [1] was -1.12; in [2] it was -0.221; in assay [3], -0.393; in [4], 0.291; in assay [5], -0.301; in assay [6] it was -1.27. The z-score in assay [7] is -0.0635 (inactive); in assay [8], -0.176; in [9], -0.153; in assay [10], -1.27 (inactive); in [11] it was -1.73; in assay [12], -3.09 (inactive). Besides, the z-score is -0.956 (inactive) in [13]; 1.33 (inactive) in [15]; -0.119 (inactive) in assay [16]; -0.386 (inactive) in [17]; -0.605 (inactive) in assay [18]; -1.08 in [19]. Besides, the composite z-score in assay [14] was -0.685 (inactive); in [20] it was 0.032.
Take `COCCCNC(=O)[C@@]1(CCC(=O)OC(C)(C)C)N=C(c2ccc(OCCCO)cc2)O[C@H]1c1ccccc1`: the z-score in assay [1] is 0.899; in [2], -0.0512; in assay [3] it was 0.317; in assay [4] it was 0.32; in assay [5] it was 0.678; in [6] it was 0.842. Besides, the z-score was 2.11 (inactive) in assay [7]; 0.721 in assay [8]; -1.08 in assay [9]; -0.376 (inactive) in assay [10]; -0.464 in assay [11]; 1.12 (inactive) in [12]. The z-score in assay [13] is 0.34 (inactive); in [15] it was -0.568 (inactive); in [16], 0.795 (inactive); in assay [17], 0.267 (inactive); in assay [18], 1.22 (inactive); in assay [19], 0.137. In addition, the composite z-score was -1.1 (inactive) in assay [14] and -0.171 in [20].
`COCCOC(=O)N1C(=O)[C@@]2(c3ccccc31)[C@H](C(=O)Nc1nc3ccccc3s1)[C@H]1C(=O)O[C@H](c3ccccc3)[C@H](c3ccccc3)N1[C@@H]2c1ccccc1OCCO`: the z-score in [1] is -0.905; in assay [2] it was 0.679; in assay [3], -0.899; in assay [4], -0.975; in assay [5] it was -1.48; in assay [6] it was -2.27. Further, the z-score in [7] was 2.21 (inactive); in [8] it was -0.796; in [9] it was -0.61; in [10], 0.101 (inactive); in [11] it was -0.49; in assay [12], 2.38 (inactive). For the same molecule, the z-score is -0.304 (inactive) in assay [13]; 2.9 (inactive) in assay [15]; 2.25 (inactive) in [16]; 0.0795 (inactive) in [17]; -0.315 (inactive) in [18]; -0.236 in assay [19]. Moreover, the composite z-score in assay [14] was 1.38 (inactive); in [20], 0.0245.
As to `CC1(C)OB(/C=C\CC(OC(=O)c2ccncc2)c2ccccc2)OC1(C)C` (stereo not given), the z-score in assay [1] was -0.0116; in assay [2], 0.282; in [3] it was -0.691; in [4] it was -0.475; in assay [5], -1.45; in [6], -1.27. The z-score in assay [7] was -0.928 (inactive); in assay [8], -0.194; in assay [9], 0.343; in [10], 0.0383 (inactive); in [11], -0.159; in assay [12] it was -1.17 (inactive). Besides, the z-score in [13] was 0.217 (inactive); in [15], -0.159 (inactive); in assay [16] it was -0.786 (inactive); in [17], 0.0147 (inactive); in [18], -0.465 (inactive); in assay [19], 0.143. For the same molecule, the composite z-score was -0.413 (inactive) in assay [14] and 0.0487 in assay [20].

(Values after PubChem BioAssay.)
